# KinaseGlo FLuc = Kinase-Glo luciferase inhibition (counter-screen); Q27757; Kinase-Glo luciferase, ATP luminescence, 8 min; Potency, µM (doses to about 38.3 µM), without a hit: top-dose activity change, negative = inhibition, actives largely listed as inhibitors; actives 0.28% (n = 200,000); AID 1379; note: % is set by controls: 0 for no effect and ±100 for the full control effect; nearly all actives have a fitted effect of over 60% in size
#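 Kinase-Glo luciferase light output from ATP and luciferin was measured with 10 uM ATP, within the enzyme's linear range. Buffer: 50 mM imidazole pH 7.2, 50 mM KCl, 7 mM MgCl2, 0.01% Tween 20, 0.05% BSA; luminescence read after 8 min at ambient temperature.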
# HTT aggregate = mutant huntingtin aggregation inhibition | actives 1.1% (n = 220,000) | PC12 HttQ103-GFP aggregates, Acumen cytometry, 40 h | AID 1688 | Potency, µM (titrated, usually from 46.1 µM), inactives show top-dose activity change, negative = inhibition, actives largely listed as inhibitors; note: % is set by controls: 0 for no effect and ±100 for the full control effect; nearly all actives have a fitted effect of over 60% in size
#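 Huntingtin Q103 exon 1–GFP aggregates in induced PC12 cells (100 nM tebufenozide) were quantified by cytometry from lysates, with compounds dosed in titration.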
# ALDH1A1 block = ALDH1A1 (human) enzyme inhibition | P00352 | Purified ALDH1A1, NADH fluorescence, propionaldehyde substrate | Potency, µM (doses to about 75.3 µM), for the others: at the top dose activity, negative = inhibition, hits mostly inhibitors | actives 7.3% (n = 220,000); active = well fitted inhibition curve with a large enough effect, not every such curve was filed as active; inconclusive = small, poorly fitted or top-dose-only effect, or another doubt; inactive = no such curve, though single readings can be large or run the other way;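 note: plate controls were no enzyme wells and a reference inhibitor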
# Target sequence (P00352 whole entry, looked up): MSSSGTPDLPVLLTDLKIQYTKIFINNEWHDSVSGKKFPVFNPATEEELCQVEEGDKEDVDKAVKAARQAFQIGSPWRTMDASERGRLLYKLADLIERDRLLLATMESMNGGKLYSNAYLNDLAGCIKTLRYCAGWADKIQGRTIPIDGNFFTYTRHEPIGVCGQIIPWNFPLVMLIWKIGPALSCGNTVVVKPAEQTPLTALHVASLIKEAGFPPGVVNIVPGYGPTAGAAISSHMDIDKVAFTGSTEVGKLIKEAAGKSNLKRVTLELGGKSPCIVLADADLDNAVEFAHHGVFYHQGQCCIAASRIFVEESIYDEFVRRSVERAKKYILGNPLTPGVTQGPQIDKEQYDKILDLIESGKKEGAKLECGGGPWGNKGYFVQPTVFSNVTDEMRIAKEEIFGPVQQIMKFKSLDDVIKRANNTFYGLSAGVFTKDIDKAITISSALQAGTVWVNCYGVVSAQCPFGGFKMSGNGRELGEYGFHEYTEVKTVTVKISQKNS
# HPGD inh = inhibitors of human 15-hydroxyprostaglandin dehydrogenase (HPGD) | actives 4.3% (n = 150,000) | P15428 | Potency, µM, inactives show top-dose activity change, negative = inhibition, hits mostly inhibitors | purified HPGD, NADH fluorescence kinetic, PGE2 substrate; active = well fitted inhibition curve with a large enough effect, not every such curve was filed as active; inconclusive = small, poorly fitted or top-dose-only effect, or another doubt; inactive = no such curve, though single readings can be large or run the other way; note: % is set by controls: 0 for no effect and ±100 for the full control effect
# Target sequence (P15428 whole entry, looked up): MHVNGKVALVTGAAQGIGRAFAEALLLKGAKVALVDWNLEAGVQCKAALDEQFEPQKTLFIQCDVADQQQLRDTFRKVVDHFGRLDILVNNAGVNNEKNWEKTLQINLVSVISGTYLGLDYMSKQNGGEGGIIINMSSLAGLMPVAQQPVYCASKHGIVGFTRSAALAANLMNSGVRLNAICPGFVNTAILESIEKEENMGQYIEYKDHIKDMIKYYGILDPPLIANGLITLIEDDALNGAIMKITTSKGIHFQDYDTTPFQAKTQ
#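 NADH formation kinetics: reaction with 30 uM PGE2 and 1 mM NAD+ (final), 20 nM enzyme, Tris-HCl pH 8 with Tween 20, after 15 min compound preincubation at room temperature. Fluorescence change, last versus first of five reads.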
# HTT ATP protect = cytoprotection in Huntington HTT-Q103 PC12 cell model; AID 1471; actives 0.14% (n = 230,000); PC12 HTT-Q103 induced, cytoprotection, ATP luminescence, 40 h; Potency, µM (series often up to 56.4 µM), for the others: cytoprotection (ATP increase), hits mostly activators; note: % of control where 0% means no effect; nearly all actives have a fitted effect of over 45% in size
#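 ATP quantification (ATPlite) reports survival of PC12 cells in which tebufenozide, 100 nM final, switches on Htt exon 1 with 103 glutamines linked to GFP; compounds are titrated.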
# Lamin A splicing = changes lamin A minigene splicing in HeLa cells | HeLa LMNA splicing GFP/RFP minigene ratio, 48 h | Potency, µM (highest dose often 46.1 µM), without a hit: at the highest dose ratio change, negative = inhibition, actives largely listed as inhibitors | actives 0.01% (n = 200,000) | AID 1487; active = well fitted inhibition curve with a large enough effect in the signal ratio, with a control signal flat, not every such curve was filed as active; inconclusive = small, poorly fitted or top-dose-only effect, or effect the other way, or a change in a side signal; the % refers to the signal ratio; note: % is set by controls: 0 for no effect and ±100 for the full control effect
#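 S3 HeLa cells stably expressing lamin A-EGFP splicing minigene plus DsRed2, 600 cells/well, 48 h compound exposure at 37C. Laser-scanning cytometry; analysed as GFP (500-530 nm)/RFP (575-640 nm) total intensity ratio; 0.5% DMSO vehicle.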
# An asterisk follows results filed as active; u = inconclusive; x = no result shown; [ ] = another dose, or the depositor's remark. Shown are actives, neighbours in structure and some others; about 9% of the full set was active somewhere. Unless noted, calls come from the whole dose curve; as a rule, active = well fitted curve in the direction sought with a large enough effect; inconclusive = small, poorly fitted or top-dose-only effect, or another doubt; inactive = no such curve, though single readings can be large; an effect the other way counts as inactive or inconclusive. Potency is the fitted concentration of half-maximal effect.
SMILES,KinaseGlo FLuc,HTT aggregate,ALDH1A1 block,HPGD inh,HTT ATP protect,Lamin A splicing
CC(C)CC(c1nnnn1C1CCCC1)N1CCC(C(N)=O)CC1 (configuration not stated),0%,-1%,22µM*,x,u,x
COc1ccccc1NC(=O)/C(C#N)=C/c1cc([N+](=O)[O-])ccc1N1CCCC1,1%,16%,7%,-20%,4µM*,-4%
CCCOC(=O)c1ccc(Oc2coc3c(CN(CC)CC)c(O)ccc3c2=O)cc1,11%,-2%,u,u,x,u
CCn1nc(C(=O)NNC(=O)COc2ccc(OC)cc2)c2ccccc2c1=O,2%,-2%,3%,0%,x,u
O=C(O)C(Oc1ccc2c(-c3ccccc3)cc(=O)oc2c1)c1ccccc1 (configuration not stated),x,17%[9.22 µM],x,x,-1%[10 µM],x
CCOc1ncccc1C(=O)Nc1ccccc1C(=O)NCc1ccc2c(c1)OCO2,-2%,-1%,167%,-22%,-5%[10 µM],5%
Brc1ccc(CSc2nnc(-c3ccco3)o2)cc1,-1%,-1%,-6%,25µM*,-14%[10 µM],7%
CCCCCC(=O)NNC(=S)NC(=O)c1ccc([N+](=O)[O-])cc1,-1%,-13%,6.3µM*,x,-54%,u
CC(C)(C)C(=O)Nc1nc2c(s1)COc1ccccc1-2,3%,u,-8%,-19%,-9%[10 µM],u
COc1cccc(N(CC(=O)NCC2CCCO2)C(=O)CNS(=O)(=O)c2ccccc2)c1 (configuration not stated),1%,-5%,-1%,x,-21%,x
C/C(=N\Nc1nc2c(s1)CCCC2)c1ccccc1,-5%,-33%,25µM*,-30%,-16%,-20%
COc1ccc(C(=O)n2nc(C)c(Br)c2C)cc1,-4%,1%,10µM*,-8%,1%,4%
CCSC1=NSC2=NC(=O)/C(=C\c3coc4ccccc4c3=O)C(=N)N12,-2%,18%,u,28µM*,41%[10 µM],-17%
COc1ccc(OC)c(Nc2ccc(Nc3cc(OC)ccc3OC)nn2)c1,0%,19%,-5%,-5%,15%[10 µM],u
CCOC(=O)C1=C(C)NC(=O)NC1c1cc(Br)c(O)c(OC)c1 (configuration not stated),-3%,11%,2%,-6%,-1%[10 µM],9%
CCN(CC(=O)NCc1cccs1)C(=O)c1ccc(S(=O)(=O)N(C)C)cc1,6%,-1%,-10%,x,-31%,-6%[46 µM]
CN(C)S(=O)(=O)c1cccc(-c2nn(-c3ccccc3)cc2/C=C(\C#N)c2nc3ccccc3[nH]2)c1,1%,4%,7%,-19%,17%[1.9 µM],-14%
Cc1onc(-c2ccccc2Cl)c1C(=O)Nc1nnc(-c2ccc(Cl)cc2Cl)s1,3%,35µM*,u,u,24%[10 µM],u
O=C(NCc1ccco1)C1CCN(c2nc3ccccc3n2Cc2ccccc2F)CC1,1%,u,28µM*,-15%,u,18%
O=C(/C=C/c1cccc([N+](=O)[O-])c1)NCC1CCCO1 (configuration not stated),3%,5%,14µM*,6.3µM*,13%[10 µM],-5%
Cc1ccc(N2C(=O)NC(NC(=O)C(C)(C)C)(C(F)(F)F)C2=O)cc1 (configuration not stated),x,u,1%,x,-3%[10 µM],-7%
COCCOCCn1c(CCCO)nc2ccccc21,1%,-6%,10%,0%,-8%,-4%
O=C(NCCCN1CCOCC1)c1ccc(Cl)cc1,x,30%,x,x,32%,x
COc1ccc(C(=O)NCc2cc(C)nc3ccccc23)cc1,2%,-13%[9.22 µM],5%,x,-8%,x
CC1(C)OCC(CSC2=C(SCC3COC(C)(C)O3)C(=O)c3ncccc3C2=O)O1 (configuration not stated),-8%,x,2.5µM*,3.5µM*,-69%,x
SMILES,KinaseGlo FLuc,HTT aggregate,ALDH1A1 block,HPGD inh,HTT ATP protect,Lamin A splicing
Cc1ccc(-c2nc3cc(N)ccc3o2)c(C)c1,-10%,1%[9.22 µM],u,u,3%[0.074 µM],3%
COc1cccc(/C=N/Nc2snc(SC)c2C#N)c1O,-8%,11µM*,-11%,-4%,x,u
O=C(NCc1ccncc1)c1ccc(Oc2ccccc2)cc1,2%,11µM*,-7%,x,0%[10 µM],u
CC1CCCC(NC(=O)CSc2nnc(N)s2)C1C (configuration not stated),-1%,10%,u,28µM*,16%,7%
COC(=O)CSC(C)C(=O)Nc1nnc(C(C)C)s1 (configuration not stated),9%,-5%,2%,x,3.2µM*,7%[9.22 µM]
CCOC(=O)c1ccc(-c2cccc(C(F)(F)F)c2)nc1C,1%,2%,1%,-20%,-7%[10 µM],-13%
O=C(O)CC12CC3CC(C1)CC(n1ncc(NCc4ccccc4)c(Cl)c1=O)(C3)C2,x,8%[9.22 µM],x,x,26%[10 µM],x
CCc1cc(-c2nc(N)ncc2-c2csc(C)n2)c(O)cc1OC,4%,1%,1%,x,-15%,u
COC(=O)c1ccc(C(=O)Nc2ccc(N)cc2N)cc1,-2%,3%,-6%,-17%,-13%,3%
COC(=O)N1CCC2(CCCN(c3ccc(-c4ccccc4)cc3)C2)CC1,-3%,x,u,-25%,-30%,x
C=C1SC(=Nc2ccccc2Cl)N(C(=O)c2sc3ccccc3c2Cl)C1(C)C,x,6%[9.22 µM],24µM*,x,6%[10 µM],x
Cc1cc2n(n1)SC(Nc1ccc(F)c(Cl)c1)N2 (configuration not stated),4%,-8%,2.8µM*,-28%,8%[10 µM],u
CCN(CC)S(=O)(=O)c1cccc(-c2n[nH]c(=S)n2CC(C)C)c1,x,17%,7.9µM*,x,-16%,x
CCOc1ccc(C(=O)CCN2CCCCC2)cc1,-1%,-1%,0.016µM*,u,16%,u
C/C(CC(=O)Nc1cc(C)ccn1)=N\NC(=O)C(=O)Nc1cccc(C)c1,-1%,-15%,5%,1%,5%[10 µM],-1%
Cn1c(C(=O)N2CCCC2)cc2c(=O)n(C)c3ccccc3c21,18%,-8%,-2%,22µM*,-25%,-5%
Cc1ccc(CNc2ncnc(N)c2[N+](=O)[O-])cc1,-1%,4.5µM*,18%,x,6%,-3%[46 µM]
CCCC(C(=O)NC1CCCC1)N(Cc1ccc2c(c1)OCO2)C(=O)c1snc(C(N)=O)c1N (configuration not stated),-2%,14%,13µM*,-16%,-9%,-1%
O=C(CCn1nc(-c2ccccc2)c2ccccc2c1=O)N1CCN(c2ccccc2)CC1,-1%,-1%,22µM*,-11%,8%[0.074 µM],-4%
CC1CCN(S(=O)(=O)c2cc([N+](=O)[O-])ccc2Cl)CC1,-5%,2%,3.5µM*,x,9%,x
O=[N+]([O-])c1ccccc1NCCNS(=O)(=O)c1ccc(Cl)cc1,-1%,-6%,u,-18%,3%[10 µM],u

# Source: PubChem BioAssay
